Inconclusive results are not listed. Active and inactive are the calls of the source. The calls were made as follows, unless noted: active = hit-call score of the fitted dose curve at least 0.9, where 1 is the maximum; inactive = score below 0.9.

Assay [1] can be described thus: CCTE_Shafer_MEA_dev_burst_rate: CCTE's Neural Network Formation Assay for Burst Rate, Shafer Lab (AID 2284042).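 As to AC50: potency for loss of burst rate below DMSO control.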 The procedure, abridged:
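Rat primary cortical cultures on PEI/laminin MEA; compound from plating, re-dosed at DIV 5, 9 media change. Single-electrode bursts/recording length, well mean of active electrodes; AUC over DIV 5–12 recordings; loss-of-signal vs DMSO.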

Assay [2] is described as follows: CCTE_Shafer_MEA_dev_per_burst_interspike_interval: CCTE's Neural Network Formation Assay for Burst Interspike Interval, Shafer Lab (AID 2284044).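 Also: mean spike spacing inside bursts as AUC over recordings on days 5 7 9 12.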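 As to AC50: potency for a decrease of within-burst interspike interval below DMSO level.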 In outline: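 Primary rat cortical neurons on 48-well MEA plates, exposed from day 0 through day 12, treatment renewed at DIV 5 and 9. Within-burst interspike interval recorded days 5, 7, 9, 12, well-averaged, summarised as AUC; negative fit versus DMSO.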

The nature of assay [3]: CCTE_Shafer_MEA_dev_burst_duration_mean: CCTE's Neural Network Formation Assay for Mean Burst Duration, Shafer Lab (AID 2284045).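 As to AC50: curve fitted for loss meaning shorter burst duration than DMSO.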 The procedure, abridged:
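Rat cortical cultures, 1.5 x 10^5 cells/well with laminin drop; continuous dosing days 0–12, media plus treatment refreshed DIV 5, 9. AxIS adaptive spike detection; mean single-electrode burst duration, AUC over four recordings, negative direction vs DMSO.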

Assay [4] is described as follows: CCTE_Shafer_MEA_dev_interburst_interval_mean: CCTE's Neural Network Formation Assay for Mean Interburst Interval, Shafer Lab (AID 2284046).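 Also: well-mean interburst interval of bursting electrodes as AUC over four recording days; curve fitted for decrease in interburst interval relative to DMSO.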 In outline:
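Rat cortical neurons, 1.5 x 10^5 cells/well, 48-well MEA; compound from day 0 through DIV 12, media and treatment renewed DIV 5/9. Recordings DIV 5, 7, 9, 12; well-mean interburst interval → trapezoidal AUC, loss direction vs DMSO.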

Assay [5] is described as follows: CCTE_Shafer_MEA_dev_inter_network_spike_interval_mean: CCTE's Neural Network Formation Assay for Mean Inter-network Spike Interval, Shafer Lab (AID 2284047).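 As to AC50: potency for a decrease in mean inter-network spike interval below DMSO.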 In outline: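 Primary rat cortical neurons on PEI-coated 48-well MEAs (16 electrodes/well) were exposed from plating day 0 to DIV 12, with dosing renewed at DIV 5 and 9. Recordings at DIV 5, 7, 9, 12 were collapsed by trapezoidal AUC, loss-of-signal fit vs DMSO.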

Assay [6] in a line: CCTE_Shafer_MEA_dev_network_spike_number: CCTE's Neural Network Formation Assay for Number of Network Spikes, Shafer Lab (AID 2284048).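 Also: synchronized bursts across electrodes counted on days 5 7 9 12 and integrated as AUC.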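 As to AC50: fit as a loss of signal meaning fewer network spikes than DMSO.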 In outline: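 Rat cortical primary cultures on 48-well MEA (16 electrodes/well); continuous exposure DIV 0–12, full medium and treatment exchange DIV 5, 9. Readout: network spike count, AxIS adaptive detection, recordings DIV 5/7/9/12 collapsed to AUC; loss-of-signal fit, DMSO baseline.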

The nature of assay [7]: CCTE_Shafer_MEA_dev_network_spike_peak: CCTE's Neural Network Formation Assay for Mean Number of Electrodes in Network Spike, Shafer Lab (AID 2284049).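 As to AC50: fitted for loss of signal meaning fewer electrodes in network spikes than DMSO.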 The procedure, abridged:
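Network-spike peak electrode count from recordings on days 5, 7, 9 and 12 was combined as trapezoidal area under the curve. Rat cortical cultures were treated continuously from plating, with compound renewed at each feed (DIV 5, 9); fits versus DMSO.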

The nature of assay [8]: CCTE_Shafer_MEA_dev_spike_duration_mean: CCTE's Neural Network Formation Assay for Mean Spike Duration, Shafer Lab (AID 2284051).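 Also: mean network spike duration pooled as area under curve over DIV 5 to 12 recordings.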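 As to AC50: potency for a decrease in mean network spike duration versus DMSO.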 In outline: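 Rat cortical primary cultures, 48-well MEA (16 electrodes/well); compound from plating, renewed DIV 5, 9. Network spike duration (AxIS adaptive detector) recorded DIV 5/7/9/12, combined as trapezoidal AUC; loss direction vs DMSO.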

Assay [9] in a line: CCTE_Shafer_MEA_dev_network_spike_duration_std: CCTE's Neural Network Formation Assay for Standard Deviation of Network Spike Duration, Shafer Lab (AID 2284052).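 Also: area under curve of spike duration SD across recording days 5 to 12; hits are decreases in network spike duration SD versus DMSO vehicle.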 In outline: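 Rat cortical cultures, 1.5 x 10^5 cells/well, exposed continuously from plating to DIV 12 with media/compound renewal at DIV 5, 9. Spontaneous activity recorded DIV 5/7/9/12, AxIS adaptive spike detector; AUC across days; negative direction vs DMSO.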

The nature of assay [10]: CCTE_Shafer_MEA_dev_per_network_spike_spike_percent: CCTE's Neural Network Formation Assay for Percent of Spikes in a Network Spike, Shafer Lab (AID 2284054). In outline:
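Read-out: percent of spikes falling in a 0.05 s window at network-spike peak, from spontaneous MEA recordings on days 5, 7, 9 and 12; trapezoidal AUC; loss of signal versus DMSO. Rat cortical cultures, compound present throughout.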

A short description of assay [11]: CCTE_Shafer_MEA_dev_LDH: CCTE's Lactate Dehydrogenase Assay for Cytotoxicity in the Neural Network Formation Assay, Shafer Lab (AID 2284068; active = hit-call score of the fitted dose curve at least 0.9, where 1 is the maximum;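 also: exposure for twelve days from plating with re-dosing on DIV 5 and 9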). The procedure, abridged:
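Rat cortical primary neurons, MEA culture; dosing day 0–12, full medium plus compound exchange DIV 5, 9. Read-out: LDH enzyme activity, spectrophotometric. DMSO = negative control/baseline; signal loss → cytotoxicity.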

Assay [12] can be described thus: CCTE_Shafer_MEA_dev_active_electrodes_number: CCTE's Neural Network Formation Assay for Number of Active Electrodes, Shafer Lab (AID 2284040; active = hit-call score of the fitted dose curve at least 0.9, where 1 is the maximum;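 as to AC50: potency for loss of active electrodes versus DMSO so lower counts are hits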). The procedure, abridged: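 Counts electrodes per well firing at least 5 spikes/min, recorded on days 5, 7, 9 and 12 in rat cortical cultures dosed continuously from plating (treatment refreshed DIV 5, 9). Value is the area under the curve over recordings, fitted downward relative to DMSO.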

Assay [13] in a line: CCTE_Shafer_MEA_acute_AB: CCTE's Alamar Blue Assay for Cytotoxicity in the Neural Acute Assay, Shafer Lab (AID 2284069; active = hit-call score of the fitted dose curve at least 0.9, where 1 is the maximum;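 also: active compounds lower the viability signal compared with DMSO wells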). The procedure, abridged: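 Read-out: resazurin fluorescence (ex 544, em 590 nm) after CTB reagent at 1:6 dilution in fresh media. Cells: primary rat cortical neuron networks, DIV 13 or 15, chemically exposed on MEA plates; DMSO as negative control/baseline.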

Assay [14] in a line: UKN5_HCS_SBAD2_cell_viability: Viability Assessment in the University of Konstanz (UKN) Leist Lab Neurite Outgrowth Assay in human iPSC-derived immature Dorsal Root Ganglia Neurons (UKN5) (AID 2284056). In outline: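 iPSC-derived immature peripheral neurons (SBAD2) seeded on Matrigel with CHIR99021, SU5402 and DAPT, dosed 1 h later for 24 h. Viability from Hoechst H-33342 and calcein-AM live staining, high-content imaging; bidirectional fit versus DMSO.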

On to `O=P(O)(O)CCC(F)(F)C(F)(F)C(F)(F)C(F)(F)C(F)(F)C(F)(F)F`, for which the compound was called inactive in assay [1], in assay [2], in [3], in [4], in assay [5] and in assay [6]. Moreover, the outcome in assay [7], in assay [8], in [9], in [10] and in [11] was inactive.
By AC50 is commonly meant the midpoint of the concentration-response curve, whichever way the signal moves. Turning to `CC(C)c1c(C(=O)Nc2ccccc2)c(-c2ccccc2)c(-c2ccc(F)cc2)n1CC[C@@H](O)C[C@@H](O)CC(=O)O`, the AC50 in [12] was 9.81 nM (active); in [1], 8.94 nM (active); in assay [2] it was 25.5 nM (active); in assay [3] it was 10.5 nM (active); in [4] it was 8.32 nM (active); in assay [5], 7.22 nM (active). Besides, the AC50 was 5.74 nM (active) in assay [6]; 6.41 nM (active) in assay [7]; 4.74 nM (active) in assay [8]; 2.68 nM (active) in [9]; 8.21 nM (active) in [10]; 1.48 nM (active) in [11].
Regarding `O=C(F)C(F)(F)C(F)(F)C(F)(F)C(=O)F`, the compound was called inactive in [12], in assay [1], in assay [2], in assay [3], in assay [4] and in assay [5]. Further, the outcome in assay [6], in assay [7], in assay [8], in assay [9] and in [10] was inactive.
Consider `COC(=O)C(F)(F)C(F)(F)C(F)(F)F`, for which the outcome in [12], in assay [1], in assay [2], in [3], in assay [4] and in [5] was inactive. Moreover, the compound was called inactive in [6], in assay [7], in assay [8], in assay [9] and in assay [10].
For the compound `O=C(F)C(F)(F)C(F)(F)C(F)(F)C(F)F`, the outcome in assay [12], in assay [1], in assay [2], in assay [3], in assay [4] and in [5] was inactive. Moreover, the result in [6], in assay [7], in assay [8], in assay [9] and in assay [10] was inactive.
In the case of `N=C(N)c1ccc(OCCCCCOc2ccc(C(=N)N)cc2)cc1`, in assay [13], the call was inactive.
For the compound `O=C(OC(=O)C(F)(F)C(F)(F)F)C(F)(F)C(F)(F)F`, the call in [12], in assay [1], in assay [2], in assay [3], in assay [4] and in assay [5] was inactive. For the same compound, the outcome in assay [6], in assay [7], in assay [8], in assay [9] and in assay [10] was inactive.
Consider `CN(C)CCOC(c1ccccc1)c1ccccc1`, for which the AC50 was 6360 nM (active) in assay [12], 10000 nM (active) in assay [7], 10000 nM (active) in assay [8] and 14000 nM (active) in assay [10]. The outcome in assay [1], in assay [2], in assay [3], in assay [4], in [5] and in [6] was inactive. Also, the call in [9] and in assay [13] was inactive.
Take `O=C(CCCN1CCC(O)(c2ccc(Cl)cc2)CC1)c1ccc(F)cc1`: the concentration at half-maximal activity (AC50) is 2330 nM (active) in assay [12]; 531 nM (active) in [1]; 1780 nM (active) in assay [2]; 1290 nM (active) in assay [3]; 3120 nM (active) in [4]; 568 nM (active) in assay [6]. In addition, the AC50 in assay [7] was 2020 nM (active); in [8], 1780 nM (active); in [9], 1880 nM (active); in assay [10], 2980 nM (active); in [14], 55600 nM (active); in assay [11], 7350 nM (active). In addition, the result in [5] was inactive.
With `FCOC(C(F)(F)F)C(F)(F)F`, the result in assay [12], in assay [1], in assay [2], in assay [3], in [4] and in assay [5] was inactive. For the same compound, the compound was classed as inactive in assay [6], in assay [7], in [8], in assay [9] and in [10].
As to `Oc1ccc(Cc2ccccc2O)cc1`, in assay [13], the compound was called inactive.
For `CCCCc1oc2ccccc2c1C(=O)c1cc(I)c(OCCN(CC)CC)c(I)c1`, the result in [13] was inactive.
Turning to `O=C(C=C(O)C(F)(F)F)C(F)(F)F`, the outcome in assay [1], in [2], in assay [3], in assay [4], in assay [5] and in [6] was inactive. The call in assay [7], in assay [8], in assay [9], in assay [10] and in [11] was inactive.
Consider `O=C(O)CCC(F)(F)C(F)(F)C(F)(F)C(F)(F)C(F)(F)F`, for which the outcome in [1], in assay [2], in assay [3], in assay [4], in [5] and in [6] was inactive. Besides, the result in assay [7], in assay [8], in assay [9], in assay [10] and in assay [11] was inactive.
Regarding `O=C(CC(=O)C(F)(F)C(F)(F)C(F)(F)F)c1cccs1`, the AC50 in assay [12] is 8830 nM (active); in assay [4], 5430 nM (active); in assay [7] it was 7420 nM (active); in [8], 7700 nM (active); in assay [10], 3480 nM (active); in assay [11] it was 8630 nM (active). The compound was classed as inactive in assay [1], in [2], in assay [3], in assay [5], in [6] and in [9].
Turning to `O=C1NS(=O)(=O)c2ccccc21`, the call in assay [12], in assay [1], in [2], in assay [3], in assay [4] and in assay [5] was inactive. Further, the compound was classed as inactive in [6], in assay [7], in assay [8], in assay [9], in assay [10] and in assay [11].
In the case of `O=CC(F)(F)C(F)(F)C(F)(F)C(F)F`, the compound was classed as inactive in assay [12], in assay [1], in assay [2], in assay [3], in assay [4] and in assay [5]. The result in assay [6], in assay [7], in assay [8], in assay [9] and in [10] was inactive.
As to `CN(Cc1cnc2nc(N)nc(N)c2n1)c1ccc(C(=O)N[C@@H](CCC(=O)O)C(=O)O)cc1`, the AC50 is 30.3 nM (active) in [12]; 36.5 nM (active) in assay [1]; 2980 nM (active) in [2]; 72.8 nM (active) in assay [3]; 136 nM (active) in [4]; 30.8 nM (active) in assay [5]. The AC50 is 25.8 nM (active) in assay [6]; 27.9 nM (active) in assay [7]; 34.3 nM (active) in assay [8]; 42.2 nM (active) in assay [9]; 25.3 nM (active) in assay [10]; 8.02 nM (active) in assay [11].

These data come from PubChem BioAssay (EPA / NIEHS).
